Results on 62 compounds are retold here after PubChem BioAssay AID1628 (Sanford-Burnham Center for Chemical Genomics, 2009).

Molecules are shown by their SMILES. The campaign covered roughly 190,000 compounds. About 930 (0.49%) were called active.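 The calls were made as follows: active = z-score of insulin promoter reporter brightness in nuclei below -3 at 5 µM, with at least 500 cells counted; inconclusive = wells with under 500 cells, flagged as toxic or sparse; inactive = the rest.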 The list shows a part of the results. Potency and affinity values are given separately.

The nature of the test: insulin promoter down-regulators in MIN6 cells, imaging, high-content screening, mouse beta cells (AID 1628). The following applies: MIN6 insulin promoter GFP reporter, at 5 µM, hits give low values.
For the compound `C/C(=N\Nc1ccc([N+](=O)[O-])cc1)c1cc2ccccc2o1`, the z-score is 5.52 (inactive).

On to `O=C(O)c1cc([N+](=O)[O-])c(NCCC2=CCCCC2)c([N+](=O)[O-])c1`, for which the z-score is 0.74 (inactive).

Take `CN1/C(=C/C=C(C#N)C#N)C=Cc2ccccc21`: the z-score was 5.52 (inactive).

For `CC(=O)NCCN=C(C)c1sc2ccccc2c1O`, the z-score is -3.06 (active).

In the case of `COC(=O)c1cc(Nc2cc(C)c3ccc(O)cc3n2)cc(C(=O)OC)c1`, the z-score is -3.19 (active).

In the case of `COc1ccccc1N/C=C/c1onc(C)c1[N+](=O)[O-]`, the z-score is 4.57 (inactive).

In the case of `CCN1CC=C2C(C#N)=C(N)C(C#N)(C#N)[C@H](c3cccc(OC)c3OC)[C@H]2C1`, the z-score is 11.6 (inactive).

With `Cc1ccc(OCCn2nc3ccccc3n2)c(C)c1`, the z-score was -6.61 (active).

In the case of `CC(=O)Nc1ccc(N2CCc3c(C)c(C#N)c4nc5ccccc5n4c32)cc1`, the z-score was 3.8 (inactive).

Take `COc1ccc(-n2c(SCC(N)=O)nnc2-c2cccnc2)cc1`: the z-score was 0.75 (inactive).

As for `CSc1nc2ccc(S(N)(=O)=O)cc2s1`, the z-score is -4.36 (active).

As for `CCC(=O)NC(Nc1ncc(C)s1)(C(=O)OC)C(F)(F)F` (configuration not stated), the z-score is 0.55 (inactive).

In the case of `CCOC(=O)c1sc2cc([N+](=O)[O-])cc(SCC(C)C)c2c1N`, the z-score was 13.9 (inactive).

As to `CCOC(=O)COc1ccc(C(=O)NC2CCCCC2)cc1`, the z-score was 4.25 (inactive).

With `Cc1ccc(S(=O)(=O)Nc2ccc(=O)n(Cc3ccc(Cl)c(Cl)c3)c2)cc1`, the z-score is 3.26 (inactive).

As to `COc1cc2cccc(OC)c(=O)c2c(OC)c1OC`, the z-score was 0.56 (inactive).

Consider `CCCS(=O)(=O)NCCc1cc2ccc(C)cc2[nH]c1=O`, for which the z-score was 0.95 (inactive).

Regarding `Cc1oc2ncnc(N)c2c1C`, the z-score is 0.96 (inactive).

In the case of `CCOC(=O)c1cnc(-n2nc(C)cc2C)nc1NCc1ccccc1`, the z-score is -3.75 (active).

Take `CCOC(=O)Cn1c2ccc(F)cc2c2nc(C)sc21`: the z-score was 3.68 (inactive).

Regarding `CCOC(=O)c1c(NC(=O)c2nn(CC)cc2Br)c(C#N)cn1-c1ccccc1`, the z-score is -3.62 (active).

For the compound `Cc1nnsc1C(=O)N/N=C/c1ccc2ccccc2c1O`, the z-score is -4.07 (active).

For the compound `Cc1ccc(-n2nnnc2SC(C)C(=O)NCC(=O)Nc2ccc(F)c(F)c2F)c(C)c1` (configuration not stated), the z-score is -4.63 (active).

`CN(C)CCCN(C(=O)COc1ccc(Cl)cc1)c1nc2ccc(F)cc2s1`: the z-score is 1.61 (inactive).

In the case of `CCCC(=O)c1c(C)c2ccccc2n1C`, the z-score was 3.01 (inactive).

For the compound `Cc1ccc([N+](=O)[O-])cc1NC(=O)c1cccs1`, the z-score is 3.18 (inactive).

On to `O=[N+]([O-])c1ccc(N/N=C/c2c[nH]c3ccccc23)cc1`, for which the z-score is 3.11 (inactive).

With `CCOc1ccccc1N=C1NC(=O)CS1`, the z-score was -6.97 (active).

With `Cc1ccc(-c2cc(C(F)(F)F)n3nc(C(=O)NCCCn4ccnc4)cc3n2)cc1C`, the z-score was -5.59 (active).

With `COc1ccc(OCCn2cc(/C(N)=N/O)c3ccccc32)cc1`, the z-score was 3.09 (inactive).

In the case of `Clc1ccccc1CN(Cc1ccccc1)C(c1cccs1)c1nnnn1C1CCCC1` (configuration not stated), the z-score was -6.23 (active).

Consider `O=C(Nc1ccc(N2CCN(C(=O)c3ccccc3)CC2)c(Cl)c1)c1ccc(Br)o1`, for which the z-score is -3.01 (active).

`CCn1c(SCC(=O)c2c[nH]c3ccccc23)nc2cc(S(=O)(=O)N3CCOCC3)ccc21`: the z-score was 3.09 (inactive).

For `O=C(CSc1ccc(-c2ccccc2)nn1)NCC1CCCO1` (configuration not stated), the z-score was 3.02 (inactive).

Turning to `CNC(=S)NNC(=O)c1oc2nc(-c3ccccc3)cc(-c3ccco3)c2c1N`, the z-score is 3.41 (inactive).

`Cc1nc([N+](=O)[O-])c(N2CCN(Cc3ccccc3)CC2)n1Cc1ccccc1`: the z-score is -3.12 (active).

Regarding `CCN(CC)c1ccc(/C=C/C(=O)c2ccc(Br)cc2)cc1`, the z-score was 8.04 (inactive).

Turning to `COC(=O)c1c(NC(=O)c2ccc(C)c(S(=O)(=O)Nc3ccccc3C)c2)sc2c1CCCC2`, the z-score was -3.01 (active).

Consider `CN1CC=C2C(C#N)=C(N)C(C#N)(C#N)[C@H](c3ccoc3)[C@H]2C1`, for which the z-score was 12.4 (inactive).

As to `COc1ccc(-c2cc(=O)c3cc(OC)ccc3o2)cc1`, the z-score was -0.37 (inactive).

With `C=CCNC(=O)C1CCN(S(=O)(=O)c2ccc(Br)cc2)CC1`, the z-score is 3.14 (inactive).

In the case of `COc1cc([C@@H]2[C@H]3CN(C)CC=C3C(C#N)=C(N)C2(C#N)C#N)cc2c1OCO2`, the z-score was 5.23 (inactive).

In the case of `COc1cccc2sc(NNC(=O)C3=COCCO3)nc12`, the z-score is 5.68 (inactive).

Regarding `COc1cc(NC(=O)Cn2cnc3sc(C)c(S(=O)(=O)N4CCN(C)CC4)c3c2=O)cc(OC)c1OC`, the z-score was 1.41 (inactive).

`Cn1cnc2c(NCc3ccco3)ncnc21`: the z-score was -0.11 (inactive).

As for `COc1ccc(S(=O)(=O)N2CCN(c3ccc4nnc(-c5ccc(F)cc5)n4n3)CC2)cc1`, the z-score is -4.36 (active).

Consider `Cc1ccn2cc(-c3ccc(S(=O)(=O)N4CCOCC4)cc3)nc2c1`, for which the z-score is -0.88 (inactive).

For the compound `Cc1cc(C)nc(SCc2ccc(C(=O)N/N=C/c3cccc(O)c3O)cc2)n1`, the z-score is -3.45 (active).

Take `O=C(N/N=C/c1cc(Br)ccc1O)Nc1ccccc1`: the z-score is -4.87 (active).

`COc1ccccc1OCc1nnc(SCC(=O)NCc2ccco2)n1-c1ccccc1`: the z-score was 0.71 (inactive).

For the compound `CCCCc1nnc(NC(=O)CSc2nc(O)c(Cc3ccccc3)c(=O)[nH]2)s1`, the z-score was 2.27 (inactive).

`Cc1ccc(S(=O)(=O)C(C#N)c2nc3ccccc3nc2N2CCC(C)CC2)cc1` (configuration not stated): the z-score was 3.75 (inactive).

Regarding `CCC(C)NS(=O)(=O)c1ccc(OCC(=O)N2CCC(C)CC2)cc1` (configuration not stated), the z-score is 0.84 (inactive).

Regarding `Cc1cccn2c(=O)c(/C=C3\SC(=S)NC3=O)c(NCCCN3CCOCC3)nc12`, the z-score was 5.45 (inactive).

`O=S(=O)(c1ccc2oc3ccc(S(=O)(=O)N4CCCCC4)cc3c2c1)N1CCCCC1`: the z-score was -3.18 (active).

Take `COc1cccc(-c2nn(C)c3sc(C(=O)N4CCN(c5ccccn5)CC4)cc23)c1`: the z-score is -10.4 (active).

As for `CN(C)c1ncc(S(=O)(=O)c2ccc(Cl)cc2)c(-c2ccccc2)n1`, the z-score was -3.06 (active).

Take `C=CCn1c(C)cc(C(=O)CSc2nnc(-c3cccc(S(=O)(=O)N(CC)CC)c3)o2)c1C`: the z-score is -3.66 (active).

Consider `Cc1cc(N2CCCC2)ccc1/C=C1/C(=O)N(C)C(=S)N1C`, for which the z-score is 3.32 (inactive).

With `Cc1ccccc1-n1c(=O)c2ccccc2n(CC(=O)NCc2ccco2)c1=O`, the z-score is 3.06 (inactive).

For the compound `CCCOc1ccc(Cn2cnc3ccccc32)cc1`, the z-score is -5.58 (active).

For the compound `CCOc1ccc(CNC(=O)CCn2c(=O)oc3ccccc32)cc1`, the z-score was 3.4 (inactive).
